An excerpt weighted towards active compounds, which were near 3.9% of everything screened.
BoNT-A LC inh2: BoNT/A light chain protease inhibitors, primary screen, biochemical, flow cytometry, MLPCN library; inhibition, % at 10 µM; AID 588499, 2011; Botulinum neurotoxin type A light chain protease (Clostridium botulinum A str. ATCC 3502); 0.17% of 360,000 active; multiplex microsphere protease substrate cleavage; note: plate controls were buffer without enzyme for full effect and enzyme alone for no effect
Anthrax LF inh2: Bacillus anthracis LF protease inhibitors, primary screen, biochemical, multiplex microsphere, MLPCN library | Lethal factor (Bacillus anthracis), P15917 | multiplex microsphere protease cleavage assay | inhibition, % at 10 µM | 0.12% of 360,000 active; note: plate controls were buffer without enzyme for full effect and enzyme alone for no effect
BoNT F protease: BoNT/F light chain protease inhibitors, primary screen, biochemical, flow cytometry, MLPCN library | Multiplex microsphere protease cleavage assay | inhibition, % at 10 µM | 0.22% of 360,000 active | AID 588497, 2011; in the data active = inhibition above about 35%, passing the limit was not always enough; inconclusive = no clear call, values can overlap the other calls; note: plate controls were buffer without enzyme for full effect and enzyme alone for no effect
MazEF act: activators of E. coli MazEF toxin-antitoxin RNase, primary screen, biochemical, fluorescence, uHTS; activation, % at 20 µM; AID 504720, 2011; FAM/BHQ RNA-DNA oligo cleavage fluorescence, 5 h; 0.32% of 350,000 active; Endoribonuclease toxin MazF (Escherichia coli (strain K12)), P0AE70; in the data active = activation above about 50%
Target sequence (P0AE70 whole entry, looked up): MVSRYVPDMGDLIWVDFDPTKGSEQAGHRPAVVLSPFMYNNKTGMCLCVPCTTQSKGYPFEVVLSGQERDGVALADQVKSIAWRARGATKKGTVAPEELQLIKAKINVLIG
Vc quorum ag: inducers of Vibrio cholerae quorum light production without autoinducers, primary screen, BH1578 luxS cqsA deficient, single point; V. cholerae BH1578 lux reporter, luminescence, 6 h; activation, % at 18.7 µM; 0.16% of 350,000 active; AID 588436, 2011; in the data active = activation mostly above about 9.7%, no sharp cut-off; inconclusive = no clear call, values can overlap the other calls; inactive = mostly below about 3.7%
Autofluor counter: counter-screen for toxin protease inhibitors: compound fluorescence; fluorescence intensity (concentration not given with the values); 3.1% of 360,000 active; compound autofluorescence counterscreen, microsphere flow cytometry; stronger effect = higher value; in the data active = fluorescence intensity above about 16000; inconclusive = no clear call, values can overlap the other calls
An asterisk follows results filed as active; i = inactive; ? = inconclusive; · = not tested or not shown. Cut-off read from the data, not from the text of the source, unless noted: active = inhibition above about 30%; inconclusive = no clear call, values can overlap the other calls; inactive = below that.

SMILES | BoNT-A LC inh2 | Anthrax LF inh2 | BoNT F protease | MazEF act | Vc quorum ag | Autofluor counter
O=C(NC(=S)Nc1nc(-c2ccc(Br)cc2)cs1)c1cccnc1 | -1 | -2 | -2 | -1 | -1 | 23721*
C#CCN1C(=O)S/C(=C\c2ccc(N3CCOCC3)cc2C)C1=O | 0 | -2 | 1 | 310* | 0 | 2666
CCOc1ncnc2c1oc1nc(CC(C)C)c3c(c12)CC(C)(C)OC3 | 2 | 0 | 3 | 5 | 0 | 19881*
COc1ccc(C2C(C(=O)c3ccccc3)N3c4ccccc4C=CC3C2[N+](=O)[O-])cc1 (stereo not given) | ? | ? | ? | 63* | 0 | 4295
O=C(CC1C(=O)NCCN1C(=O)Nc1ccccc1)Nc1ccc(F)cc1 (stereo not given) | -10 | -8 | ? | 5 | i | 4628
C[C@H](CO)N1C[C@H](C)[C@H](CN(C)C(=O)Nc2cccc(C(F)(F)F)c2)OCc2cnnn2CCCC1=O | -1 | -2 | -5 | 4 | 0 | 4030
COc1cc2c(cc1OC)CN(c1nc(-c3cccnc3)nc3ccccc13)CC2 | 2 | 3 | -5 | 6 | -1 | 5125
Cc1cc(=O)oc2cc(OCC3CC(c4ccc(Br)cc4)=NO3)ccc12 (stereo not given) | 2 | -2 | 2 | -12 | 0 | 19620*
CCOC(=O)c1cccc(NS(=O)(=O)c2c(C)[nH]c(C)c2C(=O)N2CCCC2)c1 | 1 | -1 | -5 | -30 | 0 | 5756
Cc1oc(-c2ccccc2Cl)nc1CSCC(=O)N1CCCC1 | 1 | 1 | 4 | 12 | -1 | 22629*
CSc1ccccc1NC(=O)c1cnccn1 | ? | -2 | -6 | 5 | i | 16758*
COc1ccc(/C=C/C(=O)NC(C)C)cc1Br | 1 | -1 | 1 | -1 | i | 22011*
COc1ccc(-n2c(SCC(=O)C(C)(C)C)nc3ccsc3c2=O)cc1 | -2 | 6 | -4 | 6 | 0 | 4040
Brc1cccc(-c2nnc3sc(CN4CCCCC4)cn23)c1 | 0 | 0 | -7 | -2 | -6 | 9738
CCNc1nc(N2CCCCC2)nc(-n2nnc(C(=O)OCC)c2C)n1 | ? | -4 | -4 | 0 | i | 23587*
O=C(Nc1cccc(Cl)c1)c1csc([C@H]2C[C@H](O)[C@@H](CO)O2)n1 | 0 | -4 | 2 | · | 0 | 2975
O=c1c2ccccc2nc2sc(Nc3ccc(F)cc3)nn12 | -1 | 5 | 0 | -27 | i | 2784
CCOC(=O)c1ccc(NC(=O)c2ccccc2[N+](=O)[O-])cc1 | 0 | 0 | -1 | -1 | i | 2156
Cc1ccc(/C(N)=N/OC(=O)CCC2CCCCC2)cc1 | -2 | -2 | -5 | -2 | i | 16562*
CCOc1ccc(NC(=O)NCCN2C(C)CCCC2C)cc1 (stereo not given) | -1 | 0 | -1 | 3 | -1 | 17584*
CCOC(=O)COn1c(SCC(=O)OCC)nc2ccccc2c1=O | ? | ? | ? | -1 | 0 | ?
O=C(NCc1ccncc1)[C@@H]1CCCN1C(=O)[C@H]1CCCN1C(=O)c1cccc(Cl)c1 | -1 | 1 | 6 | · | · | 5547
CCOc1cc(CNc2ncc(-c3ccc(OC)cc3)n2C)ccc1O | 0 | -4 | -4 | -1 | i | 20656*
O=C(O)c1ccccc1S(=O)(=O)CC(=O)N1CCCCC1 | 4 | 7 | 15 | 9 | 0 | 3458
Cc1ccc(NC(=S)NCCN2CCOCC2)cc1C | -2 | 2 | -5 | -1 | -2 | 20237*
SMILES | BoNT-A LC inh2 | Anthrax LF inh2 | BoNT F protease | MazEF act | Vc quorum ag | Autofluor counter
COc1nc(C#N)nc(N(C)C)n1 | 0 | -2 | -1 | 8 | -1 | 20512*
CCCn1c(=O)c2ccccc2n2c(SCc3c(C(=O)OCC)oc4ccccc34)nnc12 | 1 | 0 | -1 | 13 | -1 | 10290
COCC(C)NS(=O)(=O)c1ccc(OC)cc1 (stereo not given) | 6 | -1 | 11 | -1 | i | 19695*
Cc1ccc(C(=O)NCCN2CCCC2)cc1 | 0 | -2 | -11 | -1 | 0 | 3009
CCN(CC)S(=O)(=O)c1cccc(C(=O)Nc2cccnc2)c1 | ? | -8 | 3 | -10 | -1 | 22467*
O=C(c1ccco1)N(c1ccccn1)c1ccccn1 | ? | -2 | 0 | -2 | -1 | 22821*
O=C(CC(C(=O)O)N1CCOCC1)Nc1ccc(Cl)cc1 (stereo not given) | 1 | 0 | 2 | -1 | 0 | 19713*
Cc1c(OCC(=O)C(C)(C)C)ccc2c3c(c(=O)oc12)CCCC3 | 1 | 28 | ? | 3 | 0 | 4197
COc1ccc(-c2ccc(SCC(=O)c3ccccc3)nn2)cc1OC | 2 | -2 | -1 | 4 | -1 | 4176
CCN(CC)C(=O)Oc1ccc2c(c1)O/C(=C\c1ccco1)C2=O | 2 | 10 | -12 | 0 | 0 | 3919
CC1CCN(CC(=O)Nc2ccc(S(=O)(=O)N3CCC(C)CC3)cc2)CC1 | -1 | -10 | -21 | -8 | i | 3890
COc1ccccc1Nc1ncccc1C(=O)NCc1ccccc1 | -1 | -3 | -3 | 19 | 0 | 20309*
O=C(CSc1nnc(-c2cccs2)n1-c1ccccc1)N1CCCC1 | -3 | -2 | -3 | 5 | 1 | 21472*
C[Si](C)(C)n1ccnc1 | 0 | -1 | 0 | 9 | 0 | 5528
Nc1nnc(-c2ccccc2)s1 | -2 | -2 | -2 | 0 | 3 | 23348*
O=C(CN1CCC(C(=O)c2ccc3c(c2)OCCO3)CC1)Nc1ccccc1C(F)(F)F | -5 | -3 | -2 | -3 | 0 | 3919
CCn1c(/C=C/c2ccc(O)c(O)c2)nc2ccccc2c1=O | 1 | 17 | -16 | 121* | 0 | 3365
O=C(NC1CCCC1)c1ccc(CS(=O)(=O)Cc2ccccc2F)o1 | 0 | -2 | 0 | 5 | 0 | 5803

Assay outcomes from PubChem.
